The values below come from PubChem BioAssay.

A word on the inhibition: it is the drop in the measured response relative to a control, in per cent.

Unmarked numbers belong to inactive results. How the calls were made is not given here.

For this experiment, the target named is Pantothenate synthetase (Mycobacterium tuberculosis (strain ATCC 25618 / H37Rv)) (UniProt P9WIL5). The experiment is described as follows: Recombinant Mtb pantothenate synthetase (PanC) inhibitors, coupled enzyme, confirmatory (AID 375).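 Further: 0% = full reaction with vehicle and 100% = no enzyme background.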 The conditions noted are these: coupled enzyme assay; at 10 µM, active compounds read high.
Chain of Pantothenate synthetase (Mycobacterium tuberculosis (strain ATCC 25618 / H37Rv)) (P9WIL5 whole entry, looked up): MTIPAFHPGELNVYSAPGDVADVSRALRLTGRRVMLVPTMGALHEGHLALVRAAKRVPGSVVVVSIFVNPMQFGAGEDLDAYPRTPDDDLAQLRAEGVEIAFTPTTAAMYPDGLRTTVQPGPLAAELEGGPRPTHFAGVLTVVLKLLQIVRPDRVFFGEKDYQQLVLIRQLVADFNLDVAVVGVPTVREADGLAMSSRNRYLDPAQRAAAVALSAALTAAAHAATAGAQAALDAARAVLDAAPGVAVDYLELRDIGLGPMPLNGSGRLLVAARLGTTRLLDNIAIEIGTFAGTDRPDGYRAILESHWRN
As for `Clc1cccc(-c2nnc(-c3ccccc3)o2)c1`, the inhibition is 0%.

For the compound `CCn1c(=O)c2cc(S(=O)(=O)NCc3ccccc3)ccc2n(CC)c1=O`, the inhibition was 0%.

Turning to `COc1cccc(/C=N/n2c(-c3ccco3)nc3ccccc3c2=O)c1`, the inhibition was 1%.

`Cc1csc(NC(=O)c2ccccc2C(=O)O)n1`: the inhibition was 5%.

In the case of `CCOC(=O)N1CCC(NC(=O)CCc2c(C)nc3c(c(C)nn3C(C)(C)C)c2C)CC1`, the inhibition was 7%.

Take `Cc1cc(=O)oc2c1ccc1oc(/C(=N/O)c3ccccc3)c(C)c12`: the inhibition is 0%.

On to `CC1(C)CC(=O)C(C=NCc2ccc3c(c2)OCO3)=C(O)C1`, for which the inhibition was 5%.

In the case of `CC1CN(c2nc3ccccn3c(=O)c2/C=C(\C#N)S(=O)(=O)c2ccccc2)CC(C)O1` (stereo not given), the inhibition was 5%.

`CCOC(=O)N1CCN(c2c(N3CCN(c4ccccc4OC)CC3)c(=O)c2=O)CC1`: the inhibition is 0%.

Regarding `CCOC(=O)Cc1nnc(Nc2cccc(O)c2)c2ccccc12`, the inhibition was 9%.

As for `NS(=O)(=O)c1ccc(NC(=O)N[C@@H](Cc2ccccc2)C(=O)O)cc1`, the inhibition is 0%.

Take `CCOC(=O)C1CCN(C(=O)c2ccc(OC)cc2OC)CC1`: the inhibition was 2%.

As to `Fc1ccc(-c2cnc[nH]2)cc1`, the inhibition was 0%.

For `CC(=O)N1CCN(c2ccc(N=Cc3c(O)n(Cc4ccccc4)c(=O)[nH]c3=O)cc2)CC1`, the inhibition was 0%.

With `Cc1ccccc1Cn1nc(C)c(NC(=O)c2noc3c2CCc2ccccc2-3)c1C`, the inhibition is 0%.

For the compound `O=C(NCc1cccs1)c1cc2c(s1)CCCC2`, the inhibition was 0%.

On to `COc1ccc(-c2[nH]nc3c2C(c2ccncc2)C(C#N)=C(N)O3)cc1` (stereo not given), for which the inhibition is 0%.

On to `COc1ccc(-c2cc3nc(C)c(CCC(=O)NCc4ccco4)c(C)n3n2)c(OC)c1`, for which the inhibition was 0%.

As to `COc1ccc(NC(=O)CN2CCN(CC(=O)Nc3cc(OC)cc(OC)c3)CC2)cc1`, the inhibition was 8%.

For `COc1ccc(N(CC(=O)NC2CCCC2)C(=O)Cn2nnc(-c3ccc(C)cc3)n2)cc1`, the inhibition was 0%.

For `CCOc1ccc(N(CC(=O)Nc2ccc(F)c(F)c2)S(=O)(=O)c2c(C)noc2C)cc1`, the inhibition is 4%.

As for `O=C(c1ccc(Cl)cc1)C1CCN(C(=O)NC2CCCCC2)CC1`, the inhibition is 0%.

As for `COC(=O)/C=c1/s/c(=C(/C#N)C(=O)N2CCOCC2)n(-c2ccccc2)c1=O`, the inhibition was 4%.

On to `COCCn1c(COc2ccc(Cl)cc2)nnc1SCC(N)=O`, for which the inhibition was 0%.

As for `CCCCc1nc(NCCN2CCOCC2)c(C#N)c2c1COC(C)(C)C2`, the inhibition is 0%.

For the compound `CCOC(=O)CSc1cn2c(n1)CCC2`, the inhibition was 3%.

As for `CCOC(=O)Nc1ccc(OC)cc1S(=O)(=O)N1CCCCC1`, the inhibition is 0%.

On to `O=C(COc1ccc(F)cc1)Nc1ccc(-n2cnnn2)cc1`, for which the inhibition was 0%.

Turning to `O=S(=O)(Nc1ccc2c(c1)OCO2)c1ccc(Br)s1`, the inhibition was 0%.

As to `CCc1nnc(NC(=O)CSc2nnc(CSc3nc(C)cc(C)n3)n2CC)s1`, the inhibition is 1%.

Take `Cc1cc(Oc2ccccc2)nc(-c2ccccc2)n1`: the inhibition was 0%.

Regarding `CCSc1nc(O)c(C2OC(=O)c3c2ccc(OC)c3OC)c(=O)n1-c1ccccc1` (stereo not given), the inhibition was 0%.

`CCCN(CCO)Cc1cccc(Br)c1`: the inhibition was 3%.

With `CCc1ccc(C=NC23CN4CN(CN(C4)C2)C3)s1`, the inhibition was 0%.

Take `CCN1CCN(c2ncnc3c2oc2nc(C)c4c(c23)CC(C)(C)OC4)CC1`: the inhibition was 0%.

Take `Cc1cccc(-n2c(Cc3cc(=O)[nH]c(=O)[nH]3)nnc2SCC(=O)NCc2ccco2)c1`: the inhibition was 4%.

On to `COc1cccc(-c2nc(CS(=O)CC(=O)NCCCOC(C)C)c(C)o2)c1` (stereo not given), for which the inhibition is 2%.

Turning to `CCOC(=O)c1[nH]c2ccc(C)cc2c1N=C(C)N(C)C`, the inhibition is 11%.

In the case of `O=C1NC(c2ccccc2)(C(F)(F)F)SC2=NCCCN12` (stereo not given), the inhibition was 0%.

Turning to `CCNc1oc(COc2ccccc2F)nc1C#N`, the inhibition was 9%.
